Experiment [1] in a line: Quantitative High-Throughput drug screen in 47 multiple myeloma cell lines against the NCATS MIPE library collection: Karpas417_ECACC cell viability assay (AID 1918961). The following applies: Karpas417 myeloma viability, CellTiter-Glo ATP luminescence, 48 h; viability (% of DMSO): at 45.8 µM (top of the series). Put shortly:
(§1)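 Myeloma cells (500 per well) were exposed to MIPE 4.0 compounds by pin transfer and incubated 48 hours at 37C, 5% CO2. Viability was read as ATP by CellTiter-Glo luminescence, normalised to DMSO (100%) and media-only (0%) wells.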
(In ATP-based viability assays light output follows the ATP content of the culture.)

Experiment [2] in a line: Quantitative High-Throughput drug screen in 47 multiple myeloma cell lines against the NCATS MIPE library collection: KHM11_PLB cell viability assay (AID 1918962). Further: nearly all actives have a fitted effect of over 35% in size. The following applies: KHM11 myeloma cell viability, CellTiter-Glo ATP luminescence, 48 h; series mostly up to 45.8 µM. Put shortly: (§2)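 CellTiter-Glo luminescence (ATP) after 48 h compound exposure, 37C/5% CO2; 500 cells/well; MIPE 4.0 approved/investigational drugs pinned in; DMSO = 100%, media only = 0% viability.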

Experiment [3] in a line: Quantitative High-Throughput drug screen in 47 multiple myeloma cell lines against the NCATS MIPE library collection: JIM3_ECACC cell viability assay (AID 1918963; further: nearly all actives have a fitted effect of over 35% in size). The conditions noted are these: JIM3 myeloma viability, CellTiter-Glo ATP, 48 h; series mostly up to 45.8 µM. A digest of the protocol: as §2
Experiment [4] can be described thus: Quantitative High-Throughput drug screen in 47 multiple myeloma cell lines against the NCATS MIPE library collection: JIM1_ECACC cell viability assay (AID 1918964). The following applies: JIM1 myeloma viability, CellTiter-Glo ATP luminescence, 48 h; series mostly up to 45.8 µM. Put shortly: as §2
The nature of experiment [5]: Quantitative High-Throughput drug screen in 47 multiple myeloma cell lines against the NCATS MIPE library collection: INA6_PLB cell viability assay (AID 1918965; further: nearly all actives have a fitted effect of over 55% in size). The conditions noted are these: INA6 myeloma viability, CellTiter-Glo ATP luminescence, 48 h; series mostly up to 45.8 µM. A digest of the protocol:
as §1

Experiment [6] in a line: Quantitative High-Throughput drug screen in 47 multiple myeloma cell lines against the NCATS MIPE library collection: H1112_PLB cell viability assay (AID 1918967; further: nearly all actives have a fitted effect of over 30% in size). The conditions noted are these: H1112 myeloma cells viability, ATP luminescence, 48 h; series mostly up to 45.8 µM. A digest of the protocol:
as §2

A short description of experiment [7]: Quantitative High-Throughput drug screen in 47 multiple myeloma cell lines against the NCATS MIPE library collection: Karpas25_ECACC cell viability assay (AID 1918968; further: nearly all actives have a fitted effect of over 35% in size). The conditions noted are these: Karpas25 myeloma viability, CellTiter-Glo ATP, 48 h; series mostly up to 45.8 µM. Put shortly:
as §2

Experiment [8] is described as follows: Quantitative High-Throughput drug screen in 47 multiple myeloma cell lines against the NCATS MIPE library collection: KMS27_JCRB cell viability assay (AID 1918970). Further: nearly all actives have a fitted effect of over 30% in size. The conditions noted are these: KMS27 myeloma cells, CellTiter-Glo ATP viability, 48 h; viability (% of DMSO): at 45.8 µM (top of the series). Put shortly: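 Luminescent ATP read-out (CellTiter-Glo, 5 min at room temperature) after 48 h compound exposure of 500 KMS27_JCRB cells per well; DMSO wells define full viability and media-only wells zero.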

A short description of experiment [9]: Quantitative High-Throughput drug screen in 47 multiple myeloma cell lines against the NCATS MIPE library collection: KMS26_JCRB cell viability assay (AID 1918975). Further: nearly all actives have a fitted effect of over 45% in size. The following applies: KMS26 myeloma cells viability, CellTiter-Glo ATP, 48 h; series mostly up to 45.8 µM. A digest of the protocol: (§3)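 Approved and investigational drugs from MIPE 4.0 were added by pin tool to 500 cells per well. After 48 hours at 37C, ATP-based CellTiter-Glo luminescence indicated remaining viability.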

Experiment [10] in a line: Quantitative High-Throughput drug screen in 47 multiple myeloma cell lines against the NCATS MIPE library collection: MMM1_PLB cell viability assay (AID 1918976). Further: nearly all actives have a fitted effect of over 35% in size. The following applies: MMM1 myeloma cells viability, CellTiter-Glo, 48 h; series mostly up to 45.8 µM. A digest of the protocol:
(§4)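 Myeloma cells (500/well) treated with MIPE 4.0 compounds for 48 h at 37 °C, 5% CO2. Viability read as ATP via CellTiter-Glo luminescence after 5 min at RT; DMSO-only wells = 100%, media-only = 0% viability.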

Experiment [11] is described as follows: Quantitative High-Throughput drug screen in 47 multiple myeloma cell lines against the NCATS MIPE library collection: NCIH929_DSMZ cell viability assay (AID 1918978). Further: nearly all actives have a fitted effect of over 35% in size. The conditions noted are these: NCI-H929 myeloma viability, CellTiter-Glo ATP, 48 h; series mostly up to 45.8 µM. Put shortly:
as §4

A short description of experiment [12]: Quantitative High-Throughput drug screen in 47 multiple myeloma cell lines against the NCATS MIPE library collection: OCIMY1_PLB cell viability assay (AID 1918979). Further: nearly all actives have a fitted effect of over 35% in size. The conditions noted are these: OCI-MY1 myeloma viability, CellTiter-Glo ATP, 48 h; series mostly up to 45.8 µM. A digest of the protocol: as §4
A short description of experiment [13]: Quantitative High-Throughput drug screen in 47 multiple myeloma cell lines against the NCATS MIPE library collection: MM1S_ATCC cell viability assay (AID 1918980). Further: nearly all actives have a fitted effect of over 45% in size. The conditions noted are these: MM1S myeloma viability, CellTiter-Glo ATP luminescence, 48 h; series mostly up to 45.8 µM. A digest of the protocol:
as §4

Experiment [14] is described as follows: Quantitative High-Throughput drug screen in 47 multiple myeloma cell lines against the NCATS MIPE library collection: MM1R_ATCC cell viability assay (AID 1918981). Further: nearly all actives have a fitted effect of over 35% in size. The following applies: MM1R multiple myeloma cells, CellTiter-Glo viability, 48 h; series mostly up to 45.8 µM. A digest of the protocol: as §4
The nature of experiment [15]: Quantitative High-Throughput drug screen in 47 multiple myeloma cell lines against the NCATS MIPE library collection: JJN3_DSMZ cell viability assay (AID 1918966; further: nearly all actives have a fitted effect of over 50% in size). The conditions noted are these: JJN3 myeloma cells viability, CellTiter-Glo ATP, 48 h; series mostly up to 45.8 µM. Put shortly:
as §2

Experiment [16] is described as follows: Quantitative High-Throughput drug screen in 47 multiple myeloma cell lines against the NCATS MIPE library collection: KMS12BM_JCRB cell viability assay (AID 1918971). Further: nearly all actives have a fitted effect of over 35% in size. The following applies: KMS12BM myeloma viability, CellTiter-Glo ATP, 48 h; series mostly up to 45.8 µM. Put shortly:
as §3

Experiment [17] in a line: Quantitative High-Throughput drug screen in 47 multiple myeloma cell lines against the NCATS MIPE library collection: KMS12PE_JCRB cell viability assay (AID 1918972). Further: nearly all actives have a fitted effect of over 30% in size. The conditions noted are these: KMS12PE myeloma viability, CellTiter-Glo ATP, 48 h; series mostly up to 45.8 µM. A digest of the protocol:
as §1

Experiment [18] is described as follows: Quantitative High-Throughput drug screen in 47 multiple myeloma cell lines against the NCATS MIPE library collection: KMS20_JCRB cell viability assay (AID 1918973). Further: nearly all actives have a fitted effect of over 45% in size. The following applies: CellTiter-Glo ATP, 48 h; series mostly up to 45.8 µM. Put shortly: as §2
Experiment [19] is described as follows: Quantitative High-Throughput drug screen in 47 multiple myeloma cell lines against the NCATS MIPE library collection: KMS21BM_JCRB cell viability assay (AID 1918974). The conditions noted are these: ATP luminescence, 48 h; viability: at 45.8 µM (top of the series). Put shortly: as §2
Experiment [20] can be described thus: Quantitative High-Throughput drug screen in 47 multiple myeloma cell lines against the NCATS MIPE library collection: MOLP8_DSMZ cell viability assay (AID 1918977). Further: nearly all actives have a fitted effect of over 45% in size. The following applies: MOLP8 myeloma viability, CellTiter-Glo ATP luminescence, 48 h; series mostly up to 45.8 µM. A digest of the protocol: as §4

Structures are written as SMILES. Results filed as inconclusive are left out. Calls of active or inactive are those of the source. The call rests on the fitted dose curve; in most records, active means well fitted curve in the direction sought with a large enough effect; inconclusive means small, poorly fitted or top-dose-only effect, or another doubt; inactive means no such curve, though single readings can be large; an effect the other way counts as inactive or inconclusive.
Potency means the concentration at half of the fitted maximal effect.

Take `N#Cc1cc(NC(=O)Nc2nnc(-c3ccncc3)s2)ccc1-c1cn[nH]c1`: the Potency entry in [1], in experiment [2], in experiment [3], in experiment [4], in experiment [5] and in [6] was “inactive” throughout. Moreover, the Potency entry in experiment [7], in experiment [8], in experiment [9], in experiment [11], in [12] and in experiment [14] was “inactive” in each case. For the same molecule, the Potency in experiment [10] is 3320 nM (active); in experiment [13], 5260 nM (active).
For `Nc1ccc(C(=O)Nc2cccc(-c3nc(N4CCOCC4)c4oc5ncccc5c4n3)c2)cn1`, the Potency in experiment [1] was 526 nM (active); in experiment [2] it was 7430 nM (active); in [3], 4180 nM (active); in experiment [4], 5260 nM (active); in experiment [5] it was 3320 nM (active); in experiment [15], 5260 nM (active). Also, the Potency in experiment [6] was 4180 nM (active); in experiment [7], 2350 nM (active); in [8], 6620 nM (active); in experiment [16] it was 23500 nM (active); in experiment [17], 2640 nM (active); in experiment [18], 1480 nM (active). The Potency in experiment [19] was 10500 nM (active); in [9], 2350 nM (active); in experiment [10] it was 16600 nM (active); in experiment [20] it was 20900 nM (active); in [11], 2640 nM (active); in experiment [13], 23500 nM (active). For the same molecule, the Potency in experiment [14] is 13200 nM (active).
As to `Cc1cnc(NC(=O)Nc2cc(Br)c(C)cc2OC[C@@H]2CNCCO2)cn1`, the viability (% of DMSO) in [1] is 73.4% (active). The Potency in experiment [2] was 20900 nM (active); in experiment [3], 935 nM (active); in experiment [4] it was 1050 nM (active); in experiment [5] it was 469 nM (active); in experiment [15] it was 18700 nM (active); in [6], 5900 nM (active). Moreover, the Potency in experiment [7] is 16600 nM (active); in experiment [17], 833 nM (active); in experiment [18], 5260 nM (active); in [9], 16600 nM (active); in [10], 18700 nM (active); in experiment [20], 4690 nM (active). For the same molecule, the results for the Potency in experiment [11], in experiment [13] and in experiment [14] were 7430 nM (active), 662 nM (active) and 743 nM (active), respectively.
With `CC(C)(O)Cn1c(NC(=O)c2ccc(-c3cn[nH]c3)s2)nc2cc(CN3CCOCC3)ccc21`, the Potency was 118 nM (active) in experiment [1]; 296 nM (active) in experiment [2]; 1320 nM (active) in experiment [3]; 418 nM (active) in experiment [4]; 833 nM (active) in [5]; 1320 nM (active) in [15]. Further, the Potency in [6] is 2640 nM (active); in experiment [7], 935 nM (active); in experiment [8], 372 nM (active); in experiment [16], 2350 nM (active); in [17] it was 469 nM (active); in [18], 2960 nM (active). The Potency in experiment [9] is 2090 nM (active); in experiment [10] it was 2090 nM (active); in experiment [20] it was 1180 nM (active); in [11] it was 1660 nM (active); in [12] it was 1480 nM (active); in experiment [13], 1660 nM (active). For the same molecule, the Potency in experiment [14] was 1660 nM (active).
